Bioassay records as filed in PubChem BioAssay.
The full list was thinned out, with hits kept by preference.
Pf Dd2 growth – blocks in vitro growth of P. falciparum Dd2; AID 1347417; P. falciparum Dd2 growth, SYBR Green, 72 h; actives 4.3% (n = 120,000); Potency, µM (series often up to 28.9 µM), inactives show top-dose activity, negative = inhibition, usual class: inhibitors; active means well fitted inhibition curve with a large enough effect;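 further: plate controls were DMSO vehicle for no effect and reference drug for full effect; nearly all actives have a fitted effect of over 65% in size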
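Readout: SYBR Green fluorescence, 485 nm excitation, 535 nm emission, after ~16 h lysis at 37C. Before that, Dd2-infected red cells (2.5% hematocrit) grew 72 h with compound, 29 uM top final concentration.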
Starred values were filed as active, the others as inactive; [ ] = dose if it differs, or a comment. Potency means the concentration at half of the fitted maximal effect.

COc1cc2c(cc1CN1CCC3(CCCNC3)C1)OCCCO2 (stereo unspecified) was read as Pf Dd2 growth -5%.
For CCOC(=O)N1CCc2c(sc3c2c(=O)n(-c2ccc(Cl)cc2)c(=O)n3CC(C)C)C1 the results were Pf Dd2 growth 17%.
CCOc1ccc(C(O)Cn2ccn3nc(-c4ccccc4C)cc3c2=O)cc1 (stereo unspecified) was read as Pf Dd2 growth 13µM*.
Screening Cc1nc(C)c(C(=O)N2CCCC(Cc3noc(-c4cnccn4)n3)C2)s1 (stereo unspecified) returned Pf Dd2 growth -10%.
`COc1ccc(CC(=O)NC2CCN(c3cc(-c4ccc(F)cc4)[nH]n3)CC2)cc1OC` gave Pf Dd2 growth inactive.
`COc1ccc(C(=O)N2CCC3(CC2)CC(N(C(=O)c2ccccc2)C2CC2)CCO3)cn1` (stereo unspecified) gave Pf Dd2 growth inactive.
For CCc1nc(-c2ccc(OC3CCN(Cc4cc(F)ccc4F)C3)cc2)no1 (stereo unspecified) the results were Pf Dd2 growth 28%[5.79 µM].
For Cc1ccc(CN2CC[C@@](C)(O)[C@H](N3CCCC3)C2)o1 the results were Pf Dd2 growth 9%[5.79 µM].
Screening CC(=O)N[C@@H]1C=C[C@@H](c2c(C)nn(-c3ccc(C)c(Cl)c3)c2C)C1 returned Pf Dd2 growth inactive.
For O=S(=O)(c1cccs1)N1CC(c2noc(C3CCCN3CC3CC3)n2)C1 (stereo unspecified) the results were Pf Dd2 growth 2.8µM*.
For O=C1OCCN1C1CCN(Cc2ccc(C(F)(F)F)cc2)CC1 the results were Pf Dd2 growth 1%.
For CN1CCC2(CC1)CN(C(=O)CCc1ccccc1)Cc1ccccc1O2 the results were Pf Dd2 growth 1µM*.
Cc1ccc(S(=O)(=O)NC[C@H]2OC[C@@H](NCC(C)(C)C)[C@@H]2O)cc1 was read as Pf Dd2 growth -4%[44.1 µM].
COc1ccc(C(=O)N2CCC(C(NC(=O)c3ccccc3C)C(=O)NCC(C)C)CC2)cc1 (stereo unspecified) was read as Pf Dd2 growth inactive.
For C[C@@H]1C(=O)O[C@H]2[C@H]1CC[C@@]1(C)Cc3sc(NS(=O)(=O)c4ccc(F)cc4)nc3[C@@H](C)[C@H]21 the results were Pf Dd2 growth inactive.
Screening COc1ccc(OC)c(CNCc2c(C(=O)O)n(Cc3ccccc3)c3cc(OC)ccc23)c1 returned Pf Dd2 growth inactive.
For CCN(CC)S(=O)(=O)c1ccc(NC(=O)c2c(C)oc3ncnc(N4CCCCC4)c23)cc1 the results were Pf Dd2 growth 32%.
`Cc1ccc(Cl)cc1Nc1nn2c(=O)c3ccc(C(=O)NCc4cccs4)cc3nc2s1` gave Pf Dd2 growth inactive.
`CC(=O)N1CCn2cc(C(=O)NCc3ccc(Cl)nc3)nc2C1` gave Pf Dd2 growth 12%.
`COc1cccc(C(=O)N2CCC(C(=O)N3CC[C@@](C)(O)[C@@H](O)C3)CC2)c1` gave Pf Dd2 growth -4%.
`O=C(c1n[nH]c2c1CCCC2)N1CCc2c(nc3cc(-c4ccccc4)[nH]n3c2=O)C1` gave Pf Dd2 growth -11%.
For CCCc1cc(CNC(=O)c2ccc(NC3CCOC(C)(C)C3)nc2)on1 (stereo unspecified) the results were Pf Dd2 growth -15%.
For CCN1c2ccccc2-n2cccc2C12CCN(C(=O)Nc1ccccc1C(F)(F)F)CC2 the results were Pf Dd2 growth 2.8µM*.
`CC[C@H]1CN(C(=O)c2ccccc2)CC[C@H]1CC(=O)N1CCOCC1` gave Pf Dd2 growth -12%[44.1 µM].
Screening CNCc1ccccc1-c1ccccc1 returned Pf Dd2 growth 11µM*.
For O=C(CN1CCCC1=O)N1CCC2(CC1)NCCc1c2[nH]c2ccccc12 the results were Pf Dd2 growth 19%.
Cc1ccn2c(Nc3ccccc3C)c(-c3ccccc3)nc2c1 was read as Pf Dd2 growth inactive.
Screening CN(C)Cc1nnc(C2CC(NC(=O)c3n[nH]c4c3CCCC4)C2)n1C (stereo unspecified) returned Pf Dd2 growth -9%.
CCCCCC(=O)Nc1nc2c(s1)C[C@@H]1[C@](C)(CO)[C@H](O)CC[C@@]1(C)[C@@H]2CC(=O)NCc1cccnc1 was read as Pf Dd2 growth inactive.
Screening CCOCCCN(Cc1ccco1)C(=O)c1cc2c(=O)[nH]c3ccc(C)cc3c2s1 returned Pf Dd2 growth 10µM*.
Screening O=C1NC(=NC2CCCC2)C2(CCN(CC3CC3)C2)N1c1cccnc1 (stereo unspecified) returned Pf Dd2 growth -12%.
For Cc1ccc(N2CCC3(CCCN3Cc3ccc(C4CCCO4)s3)CC2)nn1 (stereo unspecified) the results were Pf Dd2 growth inactive.
`CNC(C)c1ccccc1` (stereo unspecified) gave Pf Dd2 growth -18%[44.1 µM].
For O=S(=O)(Cc1ccccc1)NC[C@H]1Cn2c(-c3ccc(F)cc3)cnc2CO1 the results were Pf Dd2 growth inactive.
For CN(C)C(=O)c1ccc(-c2nnc3ccc(NC(=O)C4CCC4)cn23)cc1 the results were Pf Dd2 growth 4µM*.
COc1cccc(-c2nc3c(c(SCC(=O)Nc4cc(C)ccc4C)n2)Cc2c(CO)cnc(C)c2O3)c1 was read as Pf Dd2 growth 41%.
CCOCC(=O)N1CCC2(CC1)CC(N(Cc1ccc(F)cc1)C1CC1)CCO2 (stereo unspecified) was read as Pf Dd2 growth -33%.
CCn1cnnc1CCNC(=O)CC1C(=O)NCCN1Cc1ccccc1 (stereo unspecified) was read as Pf Dd2 growth 30%.
For CS(=O)(=O)N1CCC(Cc2ccc(C(=O)O)cc2)CC1 the results were Pf Dd2 growth 1%.
For Cc1ccc(NC(=O)CSc2nc3n[nH]c(C)c3c(=N)n2-c2ccccc2C)cc1C the results were Pf Dd2 growth 8.9µM*.
For C[C@@H]1C(=O)O[C@H]2[C@H]1CC[C@@]1(C)Cc3sc(NC(=O)COCC(=O)O)nc3[C@@H](C)[C@H]21 the results were Pf Dd2 growth inactive.
Screening FC(F)(F)Oc1ccc(Nc2cnc3ccc(N4CCOCC4)nn23)cc1 returned Pf Dd2 growth 11µM*.
`COC(C)(C)C(=O)N1CCc2onc(-c3ccc4c(c3)OCO4)c2C1` gave Pf Dd2 growth -14%.
`CCCOc1ccc(C2c3c(oc4ccccc4c3=O)C(=O)N2c2ccc(C)cn2)cc1OCC` (stereo unspecified) gave Pf Dd2 growth 43%.
Screening O=C(C[C@@H]1CCNC[C@@H]1Cc1cc(-c2ccccc2)on1)NCc1cccs1 returned Pf Dd2 growth 0%[44.1 µM].
CC(C)N1CC2CCC(C1)N2CC1CCCC1 was read as Pf Dd2 growth -38%[44.1 µM].
COC[C@H]1CCCN1C(=O)C[C@@H]1O[C@H](CNC(=O)Nc2ccccc2)[C@@H](O)[C@H]1O was read as Pf Dd2 growth 13%[44.1 µM].
`N#CC1=C(N)N(c2cccc(Cl)c2)C2=C(C(=O)CCC2)C1c1cc(CN2CCOCC2)cs1` (stereo unspecified) gave Pf Dd2 growth 10µM*.
`Cc1noc(C)c1S(=O)(=O)N1CCCOCCNC(=O)[C@@H]2CCCC[C@@H]21` gave Pf Dd2 growth 1%.
For CCCS(=O)(=O)N1CC(c2nc(CCOc3cccc(C)c3)no2)C1 the results were Pf Dd2 growth -17%.
Screening COc1cccc(C(=O)N2CCC(c3nn(-c4ccc(Cl)cc4)c(=O)[nH]3)CC2)c1 returned Pf Dd2 growth inactive.
CCN(Cc1c(O)cccc1OC)CC1CCN(CCc2ccccc2C)CC1 was read as Pf Dd2 growth 16µM*.
Screening Cc1ccc(CN2CCC(C3CCN(S(C)(=O)=O)CC3)C2)o1 (stereo unspecified) returned Pf Dd2 growth inactive.
COc1ccc(CNC(=O)[C@@]23CCCC[C@H]2N(C)C(=O)CC3)cc1 was read as Pf Dd2 growth -17%.
COc1ccccc1N1CCN(c2ncnc3c2c(-c2ccccc2)cn3-c2cccc(Cl)c2)CC1 was read as Pf Dd2 growth 7%.
